# Reference: PMC5540273 (PLoS ONE, 2017)
# Key:
# Settings in all cases: concentration: 1 μM, replicates: in singlicate; n = 1
# TLK1 = test system: TLK1
# TLK2 = test system: TLK2
# TNIK = test system: TNIK
# TNK1 = test system: TNK1
# TNK2 = test system: TNK2
# TNNI3K = test system: TNNI3K
# TRKA = test system: T1, TRKA
# T1 construct: gene NTRK1
# TRKB = test system: TRKB
# TRKC = test system: T2, TRKC
# T2 construct: gene NTRK3
# TRPM6 = test system: TRPM6
# TSSK1B = test system: TSSK1B
# TSSK3 = test system: TSSK3
# TTK = test system: TTK
# TXK = test system: TXK
# [1] = test system: TYK2(JH1domain-catalytic)
# [2] = test system: TYK2(JH2domain-pseudokinase)
# TYRO3 = test system: TYRO3
# ULK1 = test system: ULK1
# ULK2 = test system: ULK2
# ULK3 = test system: ULK3
# 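Further: KINOMEscan kinase panel screen.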
SMILES,%Inh (TLK1) [%],%Inh (TLK2) [%],%Inh (TNIK) [%],%Inh (TNK1) [%],%Inh (TNK2) [%],%Inh (TNNI3K) [%],%Inh (TRKA) [%],%Inh (TRKB) [%],%Inh (TRKC) [%],%Inh (TRPM6) [%],%Inh (TSSK1B) [%],%Inh (TSSK3) [%],%Inh (TTK) [%],%Inh (TXK) [%],%Inh [1] [%],%Inh [2] [%],%Inh (TYRO3) [%],%Inh (ULK1) [%],%Inh (ULK2) [%],%Inh (ULK3) [%]
COc1ccc(Nc2nccc(NCCNC(=O)Nc3cc(C)ccc3C)n2)cc1 [GSK1379899],0,0,0,0,0,0,3,0,7,0,0,7,0,15,17,0,0,28,0,0
COc1ccc2cc(-c3nc(-c4ccccc4C(C)C)[nH]c3-c3ccncc3)ccc2c1 [SB-660566],0,0,0,32,14,15,0,13,1,18,54,31,0,35,7,27,0,19,0,14
Cc1nccc(-c2c(-c3ccc(F)cc3)ncn2CCCN2CCOCC2)n1.Cl [SB-282975],0,0,0,37,26,0,0,0,16,0,3,43,0,31,42,28,14,9,26,20
Cc1ccc(-c2nc(Nc3ccncc3)c3ccccc3n2)s1 [GSK189015],0,0,8,29,19,14,44,0,0,15,15,17,40,53,24,76,12,12,5,7
COC(=O)c1cccc(NC(=O)NC2CCN(c3ccnc(Nc4ccc(F)cc4)n3)C2)c1 (centres unmarked) [GSK1379725],0,0,0,0,17,2,9,58,82,0,0,3,0,0,0,23,0,15,0,12
COc1ccc(CSc2nnc(-c3ccc4nccn4c3)o2)cc1C(F)(F)F,6,13,0,0,3,0,18,0,38,0,0,1,64,6,8,5,3,0,4,0
Cn1cnc2c(N)ncnc21 [SKF-97623],74,0,0,3,0,0,56,24,7,0,0,0,0,0,0,0,0,0,0,0
Cc1ccc(NC(=O)Nc2ccc(Cl)cc2)cc1-c1ccc(C(=O)Nc2ccncc2)cc1 [GSK1398472],0,0,0,0,16,25,0,0,9,14,0,11,0,47,62,13,4,8,0,0
Cc1ccccc1Cn1ccn2c(=O)cc(N3CCOCC3)nc12 [GSK2269905],0,0,0,6,32,4,0,0,0,2,10,0,5,7,0,0,0,16,0,9
CC(=O)c1c(C)c2cnc(Nc3ccn(C)n3)nc2n(C2CCCC2)c1=O,1,0,0,54,24,16,29,0,0,0,16,0,52,0,0,0,0,0,6,0
